# Experimental data reported in article PMC7862700, “An all-to-all approach to the identification of sequence-specific readers for epigenetic DNA modifications on cytosine”.
# Experiments:
# Test in all cases: DAPPL (digital affinity profiling via proximity ligation, sequencing); 10 mM Tris-HCl pH 7.5, 50 mM NaCl, 1 mM DTT, 4% glycerol, room temperature, 30 min; GST-TFs on glutathione beads, 16-mer random dsDNA library, 0.1% formaldehyde crosslink after washing; high values mean tight binding
# FLI1 = molecular target: T1, FLI1 (Homo sapiens, UniProt Q01543 1-452); settings: protein: recombinant; tags: N-terminal GST; dsDNA, one strand shown
# T1 sequence: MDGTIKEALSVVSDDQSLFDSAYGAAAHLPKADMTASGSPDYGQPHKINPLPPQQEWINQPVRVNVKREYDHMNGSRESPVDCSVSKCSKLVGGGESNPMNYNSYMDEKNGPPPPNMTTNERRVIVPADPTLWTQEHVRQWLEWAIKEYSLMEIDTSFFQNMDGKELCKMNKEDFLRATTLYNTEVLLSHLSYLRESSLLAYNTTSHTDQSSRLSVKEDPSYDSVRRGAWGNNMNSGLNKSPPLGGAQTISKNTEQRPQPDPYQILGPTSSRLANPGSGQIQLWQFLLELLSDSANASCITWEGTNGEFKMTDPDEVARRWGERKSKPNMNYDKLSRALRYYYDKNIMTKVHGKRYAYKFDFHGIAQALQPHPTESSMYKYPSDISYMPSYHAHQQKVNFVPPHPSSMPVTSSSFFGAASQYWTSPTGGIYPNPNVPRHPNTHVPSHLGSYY
# Method in brief: (§1)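 Binding signal is given per hexamer as its read frequency for a factor divided by its frequency in the tag-only sample. GST-fused human transcription factors were expressed in yeast, captured on glutathione beads, barcoded with DNA and pooled with that sample, then incubated with 200 nmole of a 16-mer random double-stranded DNA library in Tris/NaCl/DTT/glycerol buffer for 30 min at room temperature. The pools were then washed, crosslinked, proximity-ligated, amplified by PCR and sequenced on an Illumina NextSeq500.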
# ELK1 = molecular target: T2, ELK1 (Homo sapiens, UniProt P19419 1-428); settings: protein: recombinant; tags: N-terminal GST; dsDNA, one strand shown
# T2 sequence: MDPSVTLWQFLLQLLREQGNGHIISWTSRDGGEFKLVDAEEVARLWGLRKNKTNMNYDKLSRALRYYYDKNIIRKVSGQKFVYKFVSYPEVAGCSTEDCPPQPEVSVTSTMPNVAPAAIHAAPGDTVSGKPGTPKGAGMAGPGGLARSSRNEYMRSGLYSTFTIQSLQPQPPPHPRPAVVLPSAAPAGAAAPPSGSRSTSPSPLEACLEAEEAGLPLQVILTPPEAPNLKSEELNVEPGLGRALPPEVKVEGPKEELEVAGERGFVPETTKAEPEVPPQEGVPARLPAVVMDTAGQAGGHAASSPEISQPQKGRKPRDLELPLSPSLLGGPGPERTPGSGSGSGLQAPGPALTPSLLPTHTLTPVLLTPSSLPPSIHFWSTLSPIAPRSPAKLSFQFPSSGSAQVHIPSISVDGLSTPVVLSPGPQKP
# Method in brief: as §1
# GABPA = molecular target: T3, GABPA (Homo sapiens, UniProt Q06546 1-454); settings: protein: recombinant; tags: N-terminal GST; dsDNA, one strand shown
# T3 sequence: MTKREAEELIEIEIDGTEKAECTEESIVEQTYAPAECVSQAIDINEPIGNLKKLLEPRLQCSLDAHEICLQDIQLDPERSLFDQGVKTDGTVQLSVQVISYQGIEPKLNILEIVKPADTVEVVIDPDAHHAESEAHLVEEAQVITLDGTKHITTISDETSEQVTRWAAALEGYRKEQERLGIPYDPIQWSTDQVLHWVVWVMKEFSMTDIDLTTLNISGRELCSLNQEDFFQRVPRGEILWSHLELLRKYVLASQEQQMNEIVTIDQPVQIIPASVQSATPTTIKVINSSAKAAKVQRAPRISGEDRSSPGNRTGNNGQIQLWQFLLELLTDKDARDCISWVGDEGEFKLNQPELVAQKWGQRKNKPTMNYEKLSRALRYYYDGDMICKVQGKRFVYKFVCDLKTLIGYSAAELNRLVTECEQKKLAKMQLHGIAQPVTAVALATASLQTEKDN
# Method in brief: as §1
# ERG = molecular target: T4, ERG (Homo sapiens, UniProt P11308 1-479); settings: protein: recombinant; tags: N-terminal GST; dsDNA, one strand shown
# T4 sequence: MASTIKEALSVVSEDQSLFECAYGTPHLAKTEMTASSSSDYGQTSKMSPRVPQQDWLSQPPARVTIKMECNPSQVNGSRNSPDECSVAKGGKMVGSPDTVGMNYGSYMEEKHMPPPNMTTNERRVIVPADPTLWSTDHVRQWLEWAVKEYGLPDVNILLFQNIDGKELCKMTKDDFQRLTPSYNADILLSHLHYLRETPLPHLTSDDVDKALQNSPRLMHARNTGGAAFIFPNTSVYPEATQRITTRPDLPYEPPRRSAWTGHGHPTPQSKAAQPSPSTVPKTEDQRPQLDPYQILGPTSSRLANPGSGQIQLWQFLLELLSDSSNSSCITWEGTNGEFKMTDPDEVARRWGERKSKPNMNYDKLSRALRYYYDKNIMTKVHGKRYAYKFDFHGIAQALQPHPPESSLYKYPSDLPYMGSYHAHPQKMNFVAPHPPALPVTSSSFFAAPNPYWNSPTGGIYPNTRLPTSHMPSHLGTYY
# Method in brief: as §1
# ELF1 = ELF1 (Homo sapiens, UniProt P32519 1-619); settings: protein: recombinant; tags: N-terminal GST; dsDNA, one strand shown
# Method in brief: as §1
# EHF = molecular target: T5, EHF (Homo sapiens, UniProt Q9NZC4 1-300); settings: protein: recombinant; tags: N-terminal GST; dsDNA, one strand shown
# T5 sequence: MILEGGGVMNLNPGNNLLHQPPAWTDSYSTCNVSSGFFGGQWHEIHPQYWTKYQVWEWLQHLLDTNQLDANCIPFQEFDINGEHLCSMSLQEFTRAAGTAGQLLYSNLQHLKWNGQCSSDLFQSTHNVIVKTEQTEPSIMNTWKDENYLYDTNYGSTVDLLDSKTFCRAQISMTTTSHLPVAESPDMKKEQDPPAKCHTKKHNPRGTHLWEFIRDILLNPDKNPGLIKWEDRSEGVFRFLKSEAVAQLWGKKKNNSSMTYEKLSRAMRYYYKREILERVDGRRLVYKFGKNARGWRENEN
# Method in brief: as §1
# SPI1 = SPI1 (Homo sapiens, UniProt P17947 1-270); settings: protein: recombinant; tags: N-terminal GST; dsDNA, one strand shown
# Method in brief: as §1
# SPIB = SPIB (Homo sapiens, UniProt Q01892 1-262); settings: protein: recombinant; tags: N-terminal GST; dsDNA, one strand shown
# Method in brief: as §1
# ELK3 = molecular target: T6, ELK3 (Homo sapiens, UniProt P41970 1-407); settings: protein: recombinant; tags: N-terminal GST; dsDNA, one strand shown
# T6 sequence: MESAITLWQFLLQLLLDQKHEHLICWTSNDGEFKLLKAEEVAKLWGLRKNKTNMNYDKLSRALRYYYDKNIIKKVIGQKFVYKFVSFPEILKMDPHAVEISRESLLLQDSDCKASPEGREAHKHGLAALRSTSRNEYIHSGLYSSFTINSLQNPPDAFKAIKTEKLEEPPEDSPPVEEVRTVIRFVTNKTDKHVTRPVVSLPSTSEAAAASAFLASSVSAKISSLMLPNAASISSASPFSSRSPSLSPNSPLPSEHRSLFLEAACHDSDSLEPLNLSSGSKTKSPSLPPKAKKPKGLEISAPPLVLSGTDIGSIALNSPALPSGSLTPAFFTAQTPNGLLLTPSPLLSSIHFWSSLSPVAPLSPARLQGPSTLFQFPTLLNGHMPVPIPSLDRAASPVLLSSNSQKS
# Method in brief: as §1
# FEV = molecular target: T7, FEV (Homo sapiens, UniProt Q99581 1-238); settings: protein: recombinant; tags: N-terminal GST; dsDNA, one strand shown
# T7 sequence: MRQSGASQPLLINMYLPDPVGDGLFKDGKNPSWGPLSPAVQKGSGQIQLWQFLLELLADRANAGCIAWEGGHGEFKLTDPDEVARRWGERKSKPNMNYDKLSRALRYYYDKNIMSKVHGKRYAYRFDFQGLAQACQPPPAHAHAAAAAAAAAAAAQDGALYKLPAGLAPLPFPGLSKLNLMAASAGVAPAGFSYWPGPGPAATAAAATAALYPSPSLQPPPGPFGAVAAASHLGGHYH
# Method in brief: as §1
# ETV5 = ETV5 (Homo sapiens, UniProt P41161 1-510); settings: protein: recombinant; tags: N-terminal GST; dsDNA, one strand shown
# Method in brief: as §1
# HSF1 = HSF1 (Homo sapiens, UniProt Q00613 1-529); settings: protein: recombinant; tags: N-terminal GST; chain copies: 3; dsDNA, one strand shown
# Method in brief: as §1
# SPIC = molecular target: T8, SPIC (Homo sapiens, UniProt Q8N5J4 1-248); settings: protein: recombinant; tags: N-terminal GST; dsDNA, one strand shown
# T8 sequence: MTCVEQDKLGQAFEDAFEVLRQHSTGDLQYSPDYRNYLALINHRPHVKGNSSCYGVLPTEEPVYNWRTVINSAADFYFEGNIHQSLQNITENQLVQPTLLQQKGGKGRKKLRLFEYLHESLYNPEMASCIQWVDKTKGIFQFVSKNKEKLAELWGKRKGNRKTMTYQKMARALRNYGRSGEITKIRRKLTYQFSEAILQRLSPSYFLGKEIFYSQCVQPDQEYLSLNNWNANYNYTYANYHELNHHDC
# Method in brief: as §1
# ELF4 = ELF4 (Homo sapiens, UniProt Q99607 1-663); settings: protein: recombinant; tags: N-terminal GST; dsDNA, one strand shown
# Method in brief: as §1
# ELK4 = molecular target: T9, ELK4 (Homo sapiens, UniProt P28324-2 1-405); settings: protein: recombinant; tags: N-terminal GST; dsDNA, one strand shown
# T9 sequence: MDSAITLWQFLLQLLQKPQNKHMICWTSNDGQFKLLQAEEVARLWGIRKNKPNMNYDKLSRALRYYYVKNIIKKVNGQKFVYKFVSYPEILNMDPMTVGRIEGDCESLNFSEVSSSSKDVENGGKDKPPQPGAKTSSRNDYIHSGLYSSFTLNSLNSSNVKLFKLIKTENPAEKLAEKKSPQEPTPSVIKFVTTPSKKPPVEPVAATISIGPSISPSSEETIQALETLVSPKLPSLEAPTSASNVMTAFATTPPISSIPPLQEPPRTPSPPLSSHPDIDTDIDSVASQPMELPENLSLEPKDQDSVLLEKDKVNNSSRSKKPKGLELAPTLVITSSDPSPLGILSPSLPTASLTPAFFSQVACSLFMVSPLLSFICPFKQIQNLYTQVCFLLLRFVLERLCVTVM
# Method in brief: as §1
# ETV2 = molecular target: T10, ETV2 (Homo sapiens, UniProt O00321 1-342); settings: protein: recombinant; tags: N-terminal GST; dsDNA, one strand shown
# T10 sequence: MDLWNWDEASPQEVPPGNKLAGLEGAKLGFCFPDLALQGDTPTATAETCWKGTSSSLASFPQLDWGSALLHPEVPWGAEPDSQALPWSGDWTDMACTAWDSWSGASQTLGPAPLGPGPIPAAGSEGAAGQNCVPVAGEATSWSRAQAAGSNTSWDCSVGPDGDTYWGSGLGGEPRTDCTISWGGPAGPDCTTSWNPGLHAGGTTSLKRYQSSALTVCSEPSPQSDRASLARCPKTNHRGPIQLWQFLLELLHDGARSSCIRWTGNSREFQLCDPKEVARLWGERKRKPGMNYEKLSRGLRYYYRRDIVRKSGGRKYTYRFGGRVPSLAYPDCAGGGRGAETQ
# Method in brief: as §1
# ELF3 = molecular target: T11, ELF3 (Homo sapiens, UniProt P78545 1-371); settings: protein: recombinant; tags: N-terminal GST; dsDNA, one strand shown
# T11 sequence: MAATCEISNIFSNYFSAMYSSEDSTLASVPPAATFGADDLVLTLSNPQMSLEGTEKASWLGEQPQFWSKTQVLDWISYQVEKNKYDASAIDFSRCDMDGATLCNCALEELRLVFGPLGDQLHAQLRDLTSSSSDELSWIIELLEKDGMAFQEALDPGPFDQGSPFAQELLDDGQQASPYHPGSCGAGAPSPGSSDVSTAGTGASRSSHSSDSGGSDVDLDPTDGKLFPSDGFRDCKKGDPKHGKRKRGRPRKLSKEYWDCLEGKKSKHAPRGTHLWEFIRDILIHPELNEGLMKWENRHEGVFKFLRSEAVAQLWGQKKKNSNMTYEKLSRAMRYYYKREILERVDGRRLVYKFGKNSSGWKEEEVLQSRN
# Method in brief: as §1
# CRX = CRX (Homo sapiens, UniProt O43186 1-299); settings: protein: recombinant; tags: N-terminal GST; dsDNA, one strand shown
# Method in brief: as §1
# ETV1 = ETV1 (Homo sapiens, UniProt P50549 1-477); settings: protein: recombinant; tags: N-terminal GST; dsDNA, one strand shown
# Method in brief: as §1
# ELF1, sequence (P32519 whole entry): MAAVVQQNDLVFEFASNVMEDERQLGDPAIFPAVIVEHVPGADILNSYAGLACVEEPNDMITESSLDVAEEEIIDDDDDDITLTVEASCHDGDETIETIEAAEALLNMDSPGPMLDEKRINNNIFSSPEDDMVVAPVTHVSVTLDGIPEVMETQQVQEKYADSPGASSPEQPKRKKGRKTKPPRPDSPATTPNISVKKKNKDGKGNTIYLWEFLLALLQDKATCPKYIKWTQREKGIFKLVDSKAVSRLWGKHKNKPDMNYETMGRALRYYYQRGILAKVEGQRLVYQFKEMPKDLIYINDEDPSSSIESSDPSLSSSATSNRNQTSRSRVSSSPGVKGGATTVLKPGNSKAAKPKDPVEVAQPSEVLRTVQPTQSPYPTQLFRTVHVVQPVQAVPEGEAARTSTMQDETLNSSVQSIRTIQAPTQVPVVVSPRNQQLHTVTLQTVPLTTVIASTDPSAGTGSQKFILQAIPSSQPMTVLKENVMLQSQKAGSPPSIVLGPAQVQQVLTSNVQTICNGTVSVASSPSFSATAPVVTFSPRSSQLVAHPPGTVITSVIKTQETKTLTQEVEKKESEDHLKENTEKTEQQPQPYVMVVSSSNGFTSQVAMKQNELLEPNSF
# HSF1, sequence (Q00613 whole entry): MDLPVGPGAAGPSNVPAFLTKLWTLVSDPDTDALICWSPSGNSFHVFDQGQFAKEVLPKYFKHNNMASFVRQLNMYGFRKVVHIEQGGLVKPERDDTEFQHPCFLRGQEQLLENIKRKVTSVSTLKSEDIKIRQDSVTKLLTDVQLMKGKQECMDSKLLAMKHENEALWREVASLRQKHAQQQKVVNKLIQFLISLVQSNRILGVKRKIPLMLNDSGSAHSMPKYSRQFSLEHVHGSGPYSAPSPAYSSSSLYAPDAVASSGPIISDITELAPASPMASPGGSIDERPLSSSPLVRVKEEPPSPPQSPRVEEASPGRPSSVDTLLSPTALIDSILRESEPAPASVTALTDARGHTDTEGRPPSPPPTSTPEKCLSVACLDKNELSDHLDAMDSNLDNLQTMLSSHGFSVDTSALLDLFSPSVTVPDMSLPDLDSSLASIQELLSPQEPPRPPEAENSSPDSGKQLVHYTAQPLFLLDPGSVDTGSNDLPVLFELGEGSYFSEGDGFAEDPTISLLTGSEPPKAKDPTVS
# ELF4, sequence (Q99607 whole entry): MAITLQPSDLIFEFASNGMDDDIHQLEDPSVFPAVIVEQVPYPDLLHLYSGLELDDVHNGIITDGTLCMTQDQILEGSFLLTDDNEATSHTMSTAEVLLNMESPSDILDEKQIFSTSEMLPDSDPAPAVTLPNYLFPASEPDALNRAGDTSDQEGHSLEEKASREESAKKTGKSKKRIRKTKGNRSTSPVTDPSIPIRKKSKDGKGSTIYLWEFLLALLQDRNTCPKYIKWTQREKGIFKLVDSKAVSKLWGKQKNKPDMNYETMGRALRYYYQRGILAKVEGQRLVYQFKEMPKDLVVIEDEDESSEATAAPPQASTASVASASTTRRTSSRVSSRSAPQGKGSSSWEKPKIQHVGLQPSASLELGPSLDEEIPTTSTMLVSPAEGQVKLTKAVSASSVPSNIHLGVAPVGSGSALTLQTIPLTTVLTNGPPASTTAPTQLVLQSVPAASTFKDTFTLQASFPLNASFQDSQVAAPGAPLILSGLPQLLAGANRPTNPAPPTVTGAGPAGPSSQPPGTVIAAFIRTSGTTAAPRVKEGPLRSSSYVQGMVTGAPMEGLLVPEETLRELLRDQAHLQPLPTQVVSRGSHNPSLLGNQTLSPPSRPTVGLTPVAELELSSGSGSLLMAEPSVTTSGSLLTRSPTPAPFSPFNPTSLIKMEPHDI
# ETV5, sequence (P41161 whole entry): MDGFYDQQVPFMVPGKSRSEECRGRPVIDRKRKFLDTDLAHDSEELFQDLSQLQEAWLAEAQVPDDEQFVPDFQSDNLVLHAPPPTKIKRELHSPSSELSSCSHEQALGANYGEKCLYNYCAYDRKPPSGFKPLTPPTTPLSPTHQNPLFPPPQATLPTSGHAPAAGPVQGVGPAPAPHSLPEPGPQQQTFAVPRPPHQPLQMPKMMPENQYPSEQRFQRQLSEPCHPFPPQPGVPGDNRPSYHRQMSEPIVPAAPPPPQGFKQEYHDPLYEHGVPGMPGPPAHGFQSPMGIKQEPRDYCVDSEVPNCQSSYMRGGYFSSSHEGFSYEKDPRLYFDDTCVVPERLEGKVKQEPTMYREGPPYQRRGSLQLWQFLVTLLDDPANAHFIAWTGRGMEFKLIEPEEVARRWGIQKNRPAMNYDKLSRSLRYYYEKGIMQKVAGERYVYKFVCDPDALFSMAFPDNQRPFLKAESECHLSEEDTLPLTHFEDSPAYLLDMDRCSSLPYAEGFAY
# SPIB, sequence (Q01892 whole entry): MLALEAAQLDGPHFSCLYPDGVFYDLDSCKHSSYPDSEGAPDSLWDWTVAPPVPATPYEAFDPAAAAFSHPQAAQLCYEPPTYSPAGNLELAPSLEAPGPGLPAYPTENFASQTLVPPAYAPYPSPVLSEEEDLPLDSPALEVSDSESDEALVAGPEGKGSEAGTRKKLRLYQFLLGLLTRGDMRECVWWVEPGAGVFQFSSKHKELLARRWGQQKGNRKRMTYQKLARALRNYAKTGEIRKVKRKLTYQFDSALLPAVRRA
# CRX, sequence (O43186 whole entry): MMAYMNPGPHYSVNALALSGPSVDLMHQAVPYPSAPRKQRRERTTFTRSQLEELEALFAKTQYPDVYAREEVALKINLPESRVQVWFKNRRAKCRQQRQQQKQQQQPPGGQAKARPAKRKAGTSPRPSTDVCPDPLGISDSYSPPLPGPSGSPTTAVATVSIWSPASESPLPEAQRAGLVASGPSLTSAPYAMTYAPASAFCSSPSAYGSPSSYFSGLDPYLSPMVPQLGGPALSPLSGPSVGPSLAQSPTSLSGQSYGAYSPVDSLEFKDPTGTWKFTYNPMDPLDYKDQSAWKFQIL
# ETV1, sequence (P50549 whole entry): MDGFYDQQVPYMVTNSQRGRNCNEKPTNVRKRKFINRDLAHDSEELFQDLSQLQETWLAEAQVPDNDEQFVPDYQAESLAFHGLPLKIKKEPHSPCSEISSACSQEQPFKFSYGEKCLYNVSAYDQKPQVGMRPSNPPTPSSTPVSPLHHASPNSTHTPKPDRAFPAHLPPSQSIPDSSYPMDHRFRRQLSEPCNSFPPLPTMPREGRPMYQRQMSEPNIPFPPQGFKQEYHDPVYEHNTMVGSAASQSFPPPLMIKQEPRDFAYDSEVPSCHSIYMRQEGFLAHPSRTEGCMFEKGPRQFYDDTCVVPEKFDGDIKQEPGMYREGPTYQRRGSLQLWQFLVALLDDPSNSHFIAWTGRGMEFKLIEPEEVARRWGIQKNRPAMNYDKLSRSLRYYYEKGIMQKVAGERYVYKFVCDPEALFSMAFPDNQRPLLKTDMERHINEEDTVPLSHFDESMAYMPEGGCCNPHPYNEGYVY
sequence,measurement,setting,value
ATCCTC,binding signal,FLI1,"1.48 fold enrichment (6-mer frequency, TF over GST control)"
same,binding signal,ELK1,"1.47 fold enrichment (6-mer frequency, TF over GST control)"
same,binding signal,GABPA,"1.55 fold enrichment (6-mer frequency, TF over GST control)"
same,binding signal,ERG,"1.52 fold enrichment (6-mer frequency, TF over GST control)"
same,binding signal,ELF1,"1.48 fold enrichment (6-mer frequency, TF over GST control)"
same,binding signal,EHF,"1.39 fold enrichment (6-mer frequency, TF over GST control)"
same,binding signal,SPI1,"1.51 fold enrichment (6-mer frequency, TF over GST control)"
same,binding signal,SPIB,"1.41 fold enrichment (6-mer frequency, TF over GST control)"
same,binding signal,ELK3,"1.36 fold enrichment (6-mer frequency, TF over GST control)"
same,binding signal,FEV,"1.48 fold enrichment (6-mer frequency, TF over GST control)"
same,binding signal,ETV5,"1.46 fold enrichment (6-mer frequency, TF over GST control)"
same,binding signal,HSF1,"1.67 fold enrichment (6-mer frequency, TF over GST control)"
same,binding signal,SPIC,"1.31 fold enrichment (6-mer frequency, TF over GST control)"
same,binding signal,ELF4,"1.47 fold enrichment (6-mer frequency, TF over GST control)"
same,binding signal,ELK4,"1.39 fold enrichment (6-mer frequency, TF over GST control)"
same,binding signal,ETV2,"1.68 fold enrichment (6-mer frequency, TF over GST control)"
same,binding signal,ELF3,"1.42 fold enrichment (6-mer frequency, TF over GST control)"
same,binding signal,CRX,"2.46 fold enrichment (6-mer frequency, TF over GST control)"
same,binding signal,ETV1,"1.55 fold enrichment (6-mer frequency, TF over GST control)"
